Source: PubChem BioAssay AID1471 (National Center for Advancing Translational Sciences (NCATS), 2008)
Out of some 230,000 compounds screened, about 310 (0.13%) were called active. Where a call stands in place of a potency, no number is given. Inconclusive results (about 2%) are left out. The sample holds actives, similar compounds and a random draw of the others, so the mix is not that of the screen. The call rests on the fitted dose curve; in most records, active means well fitted activation curve with a large enough effect; inconclusive means small, poorly fitted or top-dose-only effect; inactive means no such curve, though single readings can be large or run the other way.

Experiment: qHTS Multiplex Assay to Identify Dual Action Probes in a Cell Model of Huntington: Cytoprotection (ATP);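 on cytoprotection (ATP increase): toxic huntingtin expression switched on by the ecdysone agonist tebufenozide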
Conditions: PC12 HTT-Q103 induced, ATP luminescence, 40 h; series mostly up to 56.4 µM
Source text: NIH Chemical Genomics Center [NCGC]
NIH Molecular Libraries Probe Production centers Network [MLPCN]
Assay Submitter (PI): Wei Zheng
Huntington's disease is a neurodegenerative disorder caused by a trinucleotide repeat expansion in Exon 1 of the Huntingtin gene. The CAG trinucleotide encodes glutamine and polyglutamine expansions cause cell death in selective areas of the brain. Huntington polyglutamine repeats have the tendency to form aggregates which are observable in later stages of the disease. The exact nature of the aggregates, whether toxic, protective, or insignificant, is unclear.
A stable PC12 cell line containing a gene fusion of Exon 1 of the Huntingtin gene linked to GFP under the control of the inducible ecdysone promoter were used as the cell-based model of Huntington Disease for high throughput screening. Exon 1 of the Huntingtin gene contained an expansion of 103 polyglutamines (Q103) which, when expressed, caused cell death and distinct, bright GFP aggregates. The amount of cell death and the size and intensity of GFP aggregates increased over time and induction level. The cell death were quantified with a measurement of ATP content in the cells. A maximal 40-50% of cell death was observed when the Huntington gene was induced in this cell line.
We optimized this assay in a homogeneous 1536 well format. A quantitative high throughput screen (qHTS) was conducted on the PC12 cells which were induced to express the toxic fusion construct. Small molecules which prevented cell death were identified by using a luminescent ATP quantification method (Perkin Elmer's ATPlite).
PC12 cells stably containing a construct with an ecdysone inducible promoter expressing GFP fused to the exon 1 of HTTQ103 (Huntington protein which containing a 103 ployglutamine expansion) were used.
NCGC Assay Protocol Summary:
Sequence, Parameter, Description
1, Reagent, 5 uL 1500 cells/well 1536 TC treated White clear bottom plate
2, Compound, 23 nL Tebufenozide inducer (100 nM final) to all columns
3, Compound, 23 nL 40 uM to 0.5 nM Libraries
5, Reagent, 5 ul ATPLite cell death assay reagent
6, Detector, 4 sec integration with a Viewlux Luminescent
Media consisted of phenol red free DMEM + 5% equine serum (Hyclone # SH30072.03 ), 5% supplemented Bovine Calf Serum (Hyclone # SH30074.03 ), 1x pen/strep, no G418
Control columns: 1 = DMSO, 2= 2 uM teb dilns (1:1), 4 = 100 nM Teb inducer. Sample columns received 100 nM Teb.
Potency means the concentration at half of the fitted maximal effect.

Row | SMILES | cytoprotection (ATP increase) | Potency
1 | O=C(Cc1ccc(F)cc1)NC1CCCC1 | inactive | –
2 | COc1cc2c(cc1OC)[C@@H](Cc1cc(OC)c(OC)c(OC)c1)[N+](C)(CCCOC(=O)CC/C=C/CCC(=O)OCCC[N+]1(C)CCc3cc(OC)c(OC)cc3[C@H]1Cc1cc(OC)c(OC)c(OC)c1)CC2 (stereo not given in full) | inactive | –
3 | COc1ccc(-c2nc3c(c4c2C[C@H](c2ccccc2)OC4)CN(S(=O)(=O)c2c(C)noc2C)CC3)c(C)c1 | -10% [at 10 µM] (inactive) | –
4 | Cc1ccc(S(=O)(=O)N2CCC(=O)N([C@H](COCc3ccccc3)Cc3ccccc3)CC2)cc1 | inactive | –
5 | CCNc1nc(NC(C)C)nc(OCCOC(=O)c2ccccc2)n1 | -7.6% [at 10 µM] (inactive) | –
6 | C[C@@H]1C(c2ccc(F)cc2)=NN(c2ccc(Br)cc2)[C@H]1C(=O)N1CCOC1=O | inactive | –
7 | COC(=O)C(C(=O)OC)C1c2ccccc2C=C(C2CC2)N1C(=O)OC (stereo not given) | inactive | –
8 | COc1ccc(C2CC(=O)Oc3ccc(C(C)(C)C)cc32)cc1 (stereo not given) | inactive | –
9 | COc1ccc(-c2nc3c(c4c2C[C@H](c2ccccc2)OC4)CN(C(=O)c2ccco2)CC3)c(C)c1 | -10% [at 10 µM] (inactive) | –
10 | C=CC1(C)CC(=O)C2(O)C(C)(O1)C(OC(C)=O)C(O)C1C(C)(C)CCC(O)C12C (stereo not given) | inactive | –
11 | O=c1c(O)c(Br)ccc2c(Br)c(O)c(O)c(O)c12 | inactive | –
12 | C[C@H]1Cc2c(-c3ccccc3)nc3c(c2CO1)CN(C(=O)C1CC1)CC3 | -5.29% [at 10 µM] (inactive) | –
13 | COC(=O)C1=C(C(=O)OC)[C@@H]2N(C)c3ccccc3[C@@]23C[C@@H](C(=O)OC)N(S(=O)(=O)c2cccs2)C3=N1 | -27.2% [at 10 µM] (inactive) | –
14 | O=C(O)C1CCCN(CCC=C(c2ccccc2)c2ccccc2)C1 (stereo not given) | inactive | –
15 | COc1ccc(-c2nc3c(c4c2C[C@H](c2ccccc2)OC4)CN(C(=O)C2CC2)CC3)c(C)c1 | 6.89% [at 10 µM] (inactive) | –
16 | COC(=O)C1=C(C(=O)OC)[C@@H]2Nc3ccccc3[C@@]23C[C@@H](C(=O)OC)N(S(=O)(=O)c2ccc([N+](=O)[O-])cc2)C3=N1 | 9.32% [at 10 µM] (inactive) | –
17 | COC(=O)C/C=C/[C@@H](C)[C@H](NC(=O)OCC(Cl)(Cl)Cl)c1ccccc1 | inactive | –
18 | C[C@H]1Cc2c(COc3ccccc3)nc3c(c2CO1)CN(C(=O)NCc1ccco1)CC3 | 9.12% [at 10 µM] (inactive) | –
19 | COC(=O)CCCC1=CC2=CC(=O)C(C)(OC(=O)c3cccs3)C(=O)C2=CN1c1ccc(CO)cc1 (stereo not given) | -11% [at 10 µM] (inactive) | –
20 | NC(=O)C1CCN(C(=O)c2ccc(-c3ccccc3)cc2)CC1 | inactive | –
21 | Cc1ccc(-c2cccc([C@H]3[C@@H]4C=CC[C@@H](C)[C@@H]4C(=O)N3Cc3ccccc3)c2)cc1 | inactive | –
22 | CC(Nc1oc(-c2ccccc2)nc1-c1ccccc1)c1ccccc1 (stereo not given) | inactive | –
23 | O=C(Cn1cnc2c(nnn2Cc2ccc(F)cc2)c1=O)NCc1ccc2c(c1)OCO2 | 7.52% [at 10 µM] (inactive) | –
24 | Clc1ccc(C(Cn2ccnc2)OCc2ccsc2Cl)c(Cl)c1 (stereo not given) | inactive | –
25 | COCCCNC(=O)C1CC(=O)N(CCc2ccccc2)C1 (stereo not given) | inactive | –
26 | NC(=O)C(=O)N/N=C/c1ccc([N+](=O)[O-])o1 | inactive | –
27 | C/C(Nc1ccc2oc(=O)ccc2c1)=C1/C(=O)CC2[C@@H]1C2(C)C (stereo not given in full) | inactive | –
28 | CCOC(=O)c1c(NC(=O)CSc2nnc(CNc3ccc(C)cc3C)o2)sc(C)c1C | 33% [at 10 µM] (inactive) | –

Row | SMILES | cytoprotection (ATP increase) | Potency
29 | COc1cc(OC)cc(-c2nc3ccccc3c(=O)n2NC(=O)c2cccnc2Cl)c1 | -11.8% [at 10 µM] (inactive) | –
30 | Cc1ccc(CC2(O)CCN(CCOc3ccc(O)cc3)CC2)cc1 | inactive | –
31 | COC(=O)C(C(=O)OC)[C@@H](NC=O)c1ccccc1 | inactive | –
32 | CCCCCCCCCCCCCCCCO | inactive | –
33 | CC(C)c1cnc(NC(=O)Cc2ccccc2)s1 | inactive | –
34 | C=CCC(C)(O)c1ccco1 (stereo not given) | inactive | –
35 | O=C(O)C[C@@H]1NC(=O)[C@H](Cc2ccccc2)NC1=O | inactive | –
36 | COc1cccc([C@@H]2Oc3ccc(Br)cc3C(=O)[C@H]2OC(=O)NCc2ccc3c(c2)OCO3)c1 | inactive | –
37 | CCOC(=O)C1=C(C)c2ccccc2OC1(C)C(=O)OCC (stereo not given) | inactive | –
38 | CC(=O)c1cnn(-c2cc(Oc3ccc(F)cc3)ncn2)c1C | inactive | –
39 | COc1ccc(C(C)=O)cc1CN1C(=O)NC2(CCCCC2C)C1=O (stereo not given) | inactive | –
40 | O=C1/C(=C/c2cccs2)SC(=S)N1C1CCS(=O)(=O)C1 (stereo not given) | -20.7% [at 10 µM] (inactive) | –
41 | Cc1ccccc1CSCCNC(=O)c1ccc(Cl)c(S(=O)(=O)N2CCOCC2)c1 | -0.687% [at 10 µM] (inactive) | –
42 | CC(O)[C@@H](N)C(=O)O (stereo not given in full) | inactive | –
43 | COc1ccc(-c2noc(-c3cccc(OC)c3OC)n2)cc1OC | inactive | –
44 | Nc1ccc(N=Nc2ccccc2Cl)c(N)n1 | 7.07% [at 10 µM] (inactive) | –
45 | CC(C)(CNC(=O)c1ccc(Cl)c(S(=O)(=O)N2CCc3ccccc3C2)c1)N1CCOCC1 | inactive | –
46 | C=C(C(C)=O)C(O)c1cccs1 (stereo not given) | inactive | –
47 | CCOC(=O)CCNC(=O)N1CCCC(C(=O)c2ccccc2SC)C1 (stereo not given) | 2.06% [at 10 µM] (inactive) | –
48 | COc1ccccc1N1CCN(C(=O)CN(Cc2ccc(Cl)cc2)S(C)(=O)=O)CC1 | inactive | –
49 | CC[C@@]12C=C(/C=C/c3ccccc3)[C@](CC)(C1)[C@H](c1ccccc1)CC2=O | inactive | –
50 | CC(=O)CC(c1ccccc1)C1C(=O)Oc2ccccc2C1=O (stereo not given) | inactive | –
51 | CCCCC/C=C\C/C=C\C/C=C\CCCCCCC(N)=O | inactive | –
52 | C[C@H]1Cc2c(COc3ccccc3)nc3c(c2CO1)CN(C(=O)Nc1cccc(C#N)c1)CC3 | -20.7% [at 10 µM] (inactive) | –
53 | COC(=O)C1=C(C(=O)OC)[C@@H]2N(C)c3ccccc3[C@@]23C[C@@H](C(=O)OC)N(S(=O)(=O)c2ccc(Br)cc2)C3=N1 | 7.44% [at 10 µM] (inactive) | –
54 | O=P(O)(O)OC[C@H](O)CO | inactive | –
55 | O=C(CSc1ncnc2c1nnn2Cc1ccc(F)cc1)NC1CCCC1 | – | 1.26 µM (active)
